# From PubChem BioAssay
# The list is not random: actives were taken first. Their share in the collection is about 7.4%.
# Luc counter: counter-screen: inhibitors of Kinase-Glo firefly luciferase. hit rate 0.28% among 200,000. Potency, µM (doses to about 38.3 µM), for inactives: top-dose activity change, negative = inhibition, most hits filed as inhibitors. Kinase-Glo luciferase, ATP luminescence, 8 min. Q27757; also: % is scaled to controls: 0 for no effect and ±100 for the full control effect; nearly all actives have a fitted effect of over 60% in size
#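 Recombinant Kinase-Glo luciferase, 10 uM ATP (linear range), luciferin; imidazole pH 7.2 / KCl / MgCl2 / Tween / BSA buffer; 8 min RT; luminescence.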
# SMN2 splice enh: SMN2 splice variant enhancement; HEK293 SMN2-luciferase splicing reporter, luminescence, 30-36 h; Potency, µM (doses to about 46.1 µM), for the others: at the highest dose activity change, positive = activation, most hits filed as activators; hit rate 2.8% among 210,000; also: % of control where 0% means no effect; nearly all actives have a fitted effect of over 55% in size
#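 qHTS luciferase splicing reporter: luminescence rises when SMN2 exon 7 is included in transfected HEK293 cells. Compound exposure lasted 30-36 h at 37C, with 4.5 mM final sodium butyrate as control, followed by a ONE-Glo read.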
# ELG1 genotoxic: induces genotoxicity in HEK293T cells with luciferase-tagged ELG1 | HEK293T ELG1-luciferase reporter, luminescence, 16 h | Potency, µM (highest dose often 46 µM), inactives show at the highest dose activity change, positive = activation, usual class: activators | hit rate 1.3% among 330,000; also: % of control where 0% means no effect; nearly all actives have a fitted effect of over 60% in size
#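 Screening used a luciferase reporter fused to human ELG1 in HEK293T cells. Luminescence was read on a CCD plate imager after 16 hr exposure and 30 min ONE-Glo incubation.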
# Rab9 prom act: activators of Rab9 promoter; Potency, µM (doses to about 9.22 µM), for inactives: top-dose activation, negative = inhibition, usual class: activators; hit rate 2.8% among 320,000; AID 485297; Huh7 Rab9 promoter-luciferase reporter, luminescence, 24 h; also: % of control where 0% means no effect; nearly all actives have a fitted effect of over 60% in size
#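 Huh7 cells stably carrying a Rab9 promoter-luciferase reporter, 1500 cells per well in OP-MEM I with 10% FBS, treated with compound 24 hours at 37C. Luciferase activity read by luminescence after 10 minutes with Amplite reagent.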
# NPC1 promoter act: NPC1 promoter activation; Huh7 NPC1 promoter luciferase reporter, 24 h; Potency, µM (titrated, usually from 9.22 µM), for the others: at the top dose activation, hits mostly activators; hit rate 2.4% among 320,000; AID 485313; also: % of control where 0% means no effect; nearly all actives have a fitted effect of over 60% in size
#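 NPC1 promoter–luciferase Huh7 cells; 24 h compound; luminescence.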
# FLuc counter: firefly luciferase modulation, counter-screen for miR-21 project | P08659 | purified FLuc, Km substrates, luminescence inhibition | Potency, µM (series often up to 57.5 µM), inactives show at the highest dose activity change, negative = inhibition, usual class: inhibitors | hit rate 6.9% among 360,000 | AID 588342;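 also: plate controls were vehicle for no effect and reference inhibitor for full effect; nearly all actives have a fitted effect of over 55% in size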
# Target sequence (P08659 whole entry, looked up): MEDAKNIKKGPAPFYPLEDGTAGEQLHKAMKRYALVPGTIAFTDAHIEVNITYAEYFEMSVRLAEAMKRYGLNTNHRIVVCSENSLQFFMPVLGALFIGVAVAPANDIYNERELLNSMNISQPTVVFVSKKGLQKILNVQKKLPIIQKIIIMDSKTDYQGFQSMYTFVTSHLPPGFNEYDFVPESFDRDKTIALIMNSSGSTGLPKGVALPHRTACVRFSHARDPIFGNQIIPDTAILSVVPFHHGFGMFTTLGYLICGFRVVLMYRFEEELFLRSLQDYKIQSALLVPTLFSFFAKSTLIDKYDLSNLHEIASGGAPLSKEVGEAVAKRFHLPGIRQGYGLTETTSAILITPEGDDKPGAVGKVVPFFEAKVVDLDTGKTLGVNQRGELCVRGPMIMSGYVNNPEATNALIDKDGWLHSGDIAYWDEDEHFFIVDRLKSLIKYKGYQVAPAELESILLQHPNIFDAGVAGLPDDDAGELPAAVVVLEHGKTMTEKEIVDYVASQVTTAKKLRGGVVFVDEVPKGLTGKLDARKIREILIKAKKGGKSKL
#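 Biochemical qHTS of compounds, final roughly 60 µM downward over six points, against 10 nM purified firefly luciferase using Km concentrations of substrates (10 uM D-luciferin, 10 uM ATP) in Tris acetate pH 7.5 buffer; luminescence output.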
# Active calls of the source: *; ? = inconclusive; . = no result given; [ ] = remark or other dose. Calls follow the shape of the dose curve; as a rule, active = well fitted curve in the direction sought with a large enough effect; inconclusive = small, poorly fitted or top-dose-only effect, or another doubt; inactive = no such curve, though single readings can be large; an effect the other way counts as inactive or inconclusive. Potency is read from the fitted curve at half-maximal effect.
SMILES,Luc counter,SMN2 splice enh,ELG1 genotoxic,Rab9 prom act,NPC1 promoter act,FLuc counter
Cc1cc(C(=O)COC(=O)c2ccc(O)cc2)c(C)n1CC1CCCO1 (centres undefined),-6%,23%,?,4µM*,1.8µM*,4.8µM*
CCOC(=O)c1ccc(NC(=O)CC2C(=O)N(c3ccc(C)cc3)C(=O)N2C2CCCC2)cc1 (centres undefined),.,.,.,.,.,-1%
CCOc1cc(-c2cc(-c3ccc(N)cc3)nc(N)c2C#N)ccc1O,-4%,13µM*,-1%,9%,1%,-13%
NNC(=O)c1cc(-c2cccs2)nc2ccccc12,.,.,-1%,-3%,-1%,-19%
Cc1ccccc1NC(=O)c1nnn(-c2ccc3c(c2)OCCO3)c1N,.,.,5%,0.89µM*,1.3µM*,6µM*
O=C(NCc1ccccc1)Nc1cccn(Cc2c(F)cccc2Cl)c1=O,2%,-26%,-1%,-9%,-11%,13µM*
Clc1ccc(/C(Cc2nc3ccccc3[nH]2)=N\Nc2ccccc2)cc1,.,.,?,2.8µM*,3.5µM*,13µM*
CCOc1ccc(-c2c(C)nn3c(C)c(C(=O)NCCc4ccccc4)cnc23)cc1OCC,.,.,.,.,.,0%
Cc1nccn1CCOc1ccccc1Cl,.,.,-2%,0%,0%,2%
CC(C)(C)NC(=O)CSc1nnc(-c2ccccc2)c(-c2ccccc2)n1,.,.,-3%,2%,-3%,-2%
CN(Cc1nc2c(s1)CCCC2)C(=O)CCc1nnc(-c2ccccc2)o1,.,.,16%,23%,14%,?
CCN(CC(=O)Nc1cccc(C(C)=O)c1)S(=O)(=O)c1ccc(C)cc1,5%,.,-2%,-8%,-9%,5%
COC(=O)c1ccc(NC(=O)C(=O)NCCc2csc(-c3ccc(F)cc3)n2)cc1,.,.,.,.,.,-4%
CC(C)c1ccc(OCC(=O)Nc2ccncc2)cc1,.,.,3%,0%,4%,5.4µM*
CCN(CCN1CCCC1)C(=O)c1cc(COc2ccccc2SC)on1,.,.,2%,-3%,2%,-1%
O=C(COC(=O)c1ccco1)Nc1nc2ccc([N+](=O)[O-])cc2s1,.,.,-4%,1%,-2%,19µM*
CCCOc1ccc(C(=O)Nc2cc3c(cc2N2CCOCC2)n(C)c(=O)n3C)cc1,.,22%,.,.,.,2%
Nc1nnc(/C=C/c2ccccc2Cl)s1,.,.,?,3.5µM*,?,6.7µM*
S=C(NC1CCCCC1)N1CCc2[nH]c3ccccc3c2C1,.,.,10%,-10%,-4%,24µM*
O=C(c1cc(-c2ccccc2Cl)on1)N1CCN(C(=O)c2ccco2)CC1,2%,5%,1%,-3%,1%,19µM*
Cc1cc(C)nc(SCC(=O)N/N=C/c2ccc3c(c2)OCO3)n1,.,.,?,28%,?,9.5µM*
COc1ccc(/C=N/NC(=O)c2cc(C)n(-c3ccccc3)c2C)cc1OC,-3%,17%,7%,22%,-20%,8.5µM*
CN(C)c1ccc(NC(=O)c2sc(SCC(=O)Nc3nccs3)nc2N)cc1,-5%,69%,?,?,25%,1.9µM*
CC1(C)CC(=O)c2sc(N3CCCCC3)nc2C1,-8%,-8%,?,?,?,?
O=C(Nc1ccccc1O)c1ccc(NC(=O)C2CC2)cc1,.,.,21µM*,2.8µM*,3.5µM*,12µM*
SMILES,Luc counter,SMN2 splice enh,ELG1 genotoxic,Rab9 prom act,NPC1 promoter act,FLuc counter
Brc1ccc(Nc2nc(-c3cccnc3)cs2)cc1,-3%,14µM*,?,29%,0%,?
CCOC(=O)c1c(C)nc2c(C)cccn12,-3%,-58%,7%,-6%,0%,2%
CN(C)S(=O)(=O)c1cccc(-c2cn3ccccc3n2)c1,0%,1%,2%,26%,14%,-11%
O=C(/C=C/c1c(Cl)cccc1Cl)Nc1ccncc1,14%,-22%,?,?,26%,3µM*
COc1ccc(NC(=O)c2ccc(OCC3CCCO3)cc2)cc1Cl (centres undefined),.,.,7%,?,?,2.4µM*
CCN(C(=O)COC(=O)c1cccnc1SC)c1c(N)n(Cc2ccccc2)c(=O)[nH]c1=O,.,.,2%,-1%,-4%,2%
COc1ccc(C(=O)OCc2cc(=O)n3c(C)csc3n2)cc1F,.,.,?,2.2µM*,4µM*,?
